Source: PubChem BioAssay
Most compounds without a hit are left out; they make up all but 4.1% or so of the library.
hcDAF-12 act: H. contortus DAF-12 activation, primary screen | HEK293 hcDAF-12 lit1-tk-luc reporter, luminescence; 0% DMSO, 100% Δ7-dafachronic acid | activation, % at 6.8 µM | actives 1.4% (n = 370,000);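 active = activation above the mean of all tested compounds plus 3 SD, cut at about 5.5% in these data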
DAX1 inh-1: inhibitors of human orphan nuclear receptor DAX1 (NR0B1); HEK293 Gal4-DAX1 luciferase reporter, luminescence; actives 0.99% (n = 340,000); P51843; inhibition, % at 6.75 µM;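 active = inhibition above the mean over all tested compounds plus 3 SD, cut at about 4.2% in these data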;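 also: inhibition shows as a rise in luminescence from relieved DAX1 repression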
Target sequence (P51843 207-470 limits assumed): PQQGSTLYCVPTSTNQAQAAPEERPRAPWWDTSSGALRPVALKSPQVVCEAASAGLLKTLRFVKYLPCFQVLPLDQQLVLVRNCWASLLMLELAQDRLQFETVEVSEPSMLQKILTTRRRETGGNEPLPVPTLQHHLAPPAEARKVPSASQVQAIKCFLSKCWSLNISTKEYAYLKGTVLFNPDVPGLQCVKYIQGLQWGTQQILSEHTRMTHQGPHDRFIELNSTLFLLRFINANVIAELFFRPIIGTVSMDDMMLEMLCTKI
DAX1 inh-2: blocks DAX1 repression of SF-1 activated StAR promoter. HEK293T StAR-luciferase reporter, SF-1/DAX-1 repression relief. inhibition, % at 6.8 µM. AID 652010. actives 1.1% (n = 370,000);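 active = inhibition above the mean over all tested compounds plus 3 SD, cut at about 3.6% in these data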;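 also: higher inhibition means more luminescence from relief of DAX-1 repression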
hgDAF-12 ag: hgDAF-12 agonism, primary luciferase screen; HEK293 GAL4-hgDAF12 UAS-luciferase reporter, agonist luminescence; normalized to butyrate control; activation, % at 6.8 µM; actives 1.8% (n = 370,000); AID 687014;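 active = activation above a cutoff set at the mean of all screened compounds plus 3 SD, cut at about 10% in these data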
ssDAF12 agonist: activators of S. stercoralis DAF-12 nuclear receptor; actives 1% (n = 370,000); activation, % at 6.8 µM; HEK293 ssDAF-12/GRIP1 lit1-tk-luc reporter, luminescence; % of 3 µM dafachronic acid response;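 active = activation above the mean over all tested compounds plus 3 SD, cut at about 0.9% in these data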
Numbers stand for hits; – = inactive; · = not tested or not shown.

SMILES	hcDAF-12 act	DAX1 inh-1	DAX1 inh-2	hgDAF-12 ag	ssDAF12 agonist
Cc1ccc(-n2c(O)c(/C=N/N3CCCCC3c3cccnc3)c(=O)[nH]c2=S)cc1 (configuration not stated)	–	–	–	–	–
COCCO[C@H]1CC[C@@]2(C)C(=CCC3C2CC[C@@]2(C)C3CC[C@]2(C)O)C1 (some centres not stated)	–	–	–	11	–
Cc1cc(OCC(=O)NC(Cc2ccc(Cl)cc2)C(=O)O)c2c3c(c(=O)oc2c1)CCC3 (configuration not stated)	–	5.8	–	–	–
COCCOC(=O)C1=C(N)OC(C)=C(C(=O)OC)C12C(=O)Nc1ccccc12 (configuration not stated)	6.2	–	–	–	–
O=C(CF)NC(NC(=S)Nc1ccccc1O)C(Cl)(Cl)Cl (configuration not stated)	–	4.9	–	–	–
CCN1C(=O)/C(=C/c2ccc3c(c2)CCN3CCCCl)C(=O)NC1=S	–	–	–	–	1.7
Cc1cccc(C(C)c2cnc[nH]2)c1C (configuration not stated)	–	·	–	–	–
Nc1ccc2c(c1)oc1ccccc12	–	–	–	11	–
O=C1NC(=O)C(=Cc2cccc(OCCOc3ccccc3)c2)C(=O)N1	–	–	–	11	–
CC1(C)NC(=S)C(C)(C)N1N=O	–	–	–	–	6.5
C=C1C[C@]2(O)[C@@]3(C)CCC(=O)C(C)(C)C3=C(O)C(=O)[C@@]2(C)[C@@H]2C(=O)O[C@@](C)(C(=O)OC)C(=O)[C@@]12C	–	5.0	–	–	–
CCc1ccc(-c2nn(Cc3ccccc3)cc2C=O)cc1	–	–	–	13	–
COc1cc(C2c3cc4c(cc3CC3COC(=O)C32)OCO4)cc(OC)c1OC (configuration not stated)	–	–	4.4	–	–
O=C(O)Cn1cc(/C=C2\C(=O)NC(=O)N(c3ccc(Cl)cc3)C2=O)c2ccccc21	–	–	–	–	1.2
Nc1ccc2ccccc2c1	–	–	–	–	0.9
O=S(=O)(c1ccc(Cl)cc1)N1Cc2ccc(Br)cc2-n2nncc2C1	–	·	–	–	–
Cc1ccc(N2C(=O)CC(=O)NC2=O)c(C)c1	–	–	–	–	–
C[C@H]1CC[C@@H]2[C@@H](C)[C@H]3[C@H](C[C@H]4[C@@H]5CC=C6C[C@@H](O[C@@H]7O[C@H](CO)[C@H](O)[C@H](O[C@@H]8O[C@H](CO)[C@@H](O)[C@H](O)[C@H]8O)[C@H]7O[C@@H]7O[C@@H](C)[C@H](O)[C@@H](O)[C@H]7O)CC[C@]6(C)[C@H]5CC[C@]34C)N2C1	–	4.3	–	–	–
CCCC(=O)N1c2ccc(Cl)cc2C(c2ccccc2)=NCC1C(=O)NC(C)(C)C (configuration not stated)	–	·	–	–	–
Nc1ccc(-c2ccccc2)cc1	–	–	–	–	–
Cc1ccc(-n2c(/C=C/c3ccccn3)nc3ccccc3c2=O)cc1	–	–	–	–	–
Nc1nonc1OCCCCOc1nonc1N	–	–	–	–	3.3
CN1CCCCC1c1ccc(-c2cccnc2)nc1 (configuration not stated)	–	7.3	–	–	–
O=C(NCCN1CCC2(CC1)C(=O)NCN2c1cccc(F)c1)c1ccc2ccccc2c1	–	·	–	–	–
O=Cc1cn(Cc2c(F)cccc2Cl)nc1-c1ccccc1	–	–	–	–	–
SMILES	hcDAF-12 act	DAX1 inh-1	DAX1 inh-2	hgDAF-12 ag	ssDAF12 agonist
COc1cc2oc(=O)c(CC(=O)N3C[C@H]4C[C@@H](C3)c3cccc(=O)n3C4)c(C)c2cc1Cl	–	4.8	–	–	–
CC(C)(C)c1cc(OC(=O)Cc2ccccc2)ccc1O	–	–	–	–	–
O=C(O)CCl	–	·	–	–	–
Cc1cc(=O)oc2c(C)c(OCC(=O)N3CCC(C(=O)O)(c4ccccc4)CC3)ccc12	–	4.6	–	–	–
CCCCN1CCN(C(=O)COc2cc(=O)n(C)c3ccccc23)CC1	–	·	–	–	–
Nc1c2c(nc3sc4c(c13)CCCC4)CCCC2	–	–	–	11	–
COC(=O)C1=C(C)OC(N)=C(C#N)C12C(=O)Nc1ccccc12 (configuration not stated)	–	–	–	–	–
Cc1cc(N2CCNC[C@H]2C)ccc1N1CC[C@H](O)C1	–	·	–	–	–
COc1ccc2c(c1)CC1(CN2C)C(=O)NC(=O)N(c2ccc(F)cc2)C1=O (configuration not stated)	6.0	–	–	–	–
CCNC(=O)NC(=O)C(C)OC(=O)c1c(C)nn(Cc2ccccc2)c1Cl (configuration not stated)	–	6.3	–	–	–
O=P(OCCCl)(OCCCl)OCCCl	–	·	–	–	–
Cc1ccc(OCCOc2cccc(C=C3C(=O)NC(=O)NC3=O)c2)c(C)c1	–	–	–	11	1.4
O=C1CN(C(=O)COC(=O)Cc2ccccc2)c2ccccc2N1	–	4.4	–	–	–
O=C1NC(=O)C(=Cc2ccc(OCCOc3ccc([N+](=O)[O-])cc3)cc2)C(=O)N1	–	–	–	–	–
Oc1ccc2ccccc2c1CN1CC=C(c2ccccc2)CC1	–	5.2	–	–	–
CN1CCN(c2c(N)c(=O)oc3ccccc23)CC1	–	–	–	–	–
CCOC(=O)CC[C@@H]1CC[C@]2(CCCN(Cc3cccnc3)C2)O1	–	·	–	–	–
O=c1c2ccccc2nc(/C=C/c2ccccn2)n1-c1ccccc1	–	–	–	10	–
COC1C(O)C(C)OC(OC2C(Oc3cccc4c(O)c5c(=O)oc6ccc(C)c7c(=O)oc(c34)c5c67)OC(C)C(O)C2O)C1O (configuration not stated)	–	–	–	–	–
CCOc1cc(C=C2C(=O)NC(=O)NC2=O)ccc1OS(=O)(=O)c1ccccc1	·	–	·	·	·
Cc1cc(=O)oc2cc(OCC(=O)N3CCC(C(=O)O)(c4ccccc4)CC3)ccc12	–	–	–	–	–
N#CC[N+]1(CCCNP2(=O)C=C(c3ccccc3)OC(c3ccccc3)=C2)CCOCC1	–	6.2	–	–	–
CN(C)C(=O)Oc1ccc(Br)cc1C(=O)Nc1ccc(F)c(Cl)c1	–	–	–	–	–
CCN(CC)P(=O)(Oc1ccccc1)Oc1ccccc1	–	–	–	–	–
CC(C)C(C(=O)NC(C)(C)C)N1C(=O)CN=C(c2ccccc2)c2ccccc21 (configuration not stated)	–	·	–	–	–
CC(C)S(=O)(=O)N1Cc2ccc(Br)cc2-n2nncc2C1	–	·	–	–	–
O=C1NC(=S)N(C2CC2)C(=O)/C1=C/c1ccc2c(c1)CCN2CCCCl	–	–	–	–	–
Cc1ccc2cc(C=C(C#N)C#N)c(Cl)nc2c1	–	–	–	–	1.4
O=C(Nc1cc(Cl)cc(Cl)c1)N1Cc2ccccc2-n2nncc2C1	–	–	–	–	–
